We go through twelve compounds from PubChem BioAssay (Tox21).

SMILES strings stand for the structures. Unmarked numbers belong to inactive results. Results filed as inconclusive are left out. Activity calls are given as the source filed them. Calls follow the shape of the dose curve; as a rule, active = well fitted curve in the direction sought with a large enough effect in the repeat runs; inconclusive = weak or mixed curves; inactive = no such curve, though single readings can be large; an effect the other way counts as inactive or inconclusive.

Assay [1] in a line: Caspase-3/7 induction in HepG2 cells by small molecules, qHTS assay (AID 1346978). Also: nearly all actives have a fitted effect of over 15% in size. Also: potency is read from the fitted curve at half-maximal effect. The method, boiled down:
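Wild-type HepG2 cells, 2,000/well, settled 5 hr at 37 C and 5% CO2, then compound-treated for 17 hr; caspase-3/7 activity read by luminescent Caspase-Glo 3/7 after 30 min at room temperature.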
In general terms: qHTS replaces the single test concentration by a dilution series.

A short description of assay [2]: Caspase-3/7 induction in CHO-K1 cells by small molecules, qHTS cell viability counter screen (AID 1346979). Also: nearly all actives have a fitted effect of over 35% in size. The essentials: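 Multiplexed with Caspase-Glo 3/7 in CHO-K1 cells, this counter screen added CellTiter-Fluor after 16hr of compound exposure and recorded fluorescence 1hr later.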
Assay [3] can be described thus: Caspase-3/7 induction in HepG2 cells by small molecules, qHTS cell viability counter screen (AID 1346981). Also: series mostly up to about 92 µM; nearly all actives have a fitted effect of over 30% in size. The method, boiled down:
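Wild-type HepG2 cells (2,000/well) were allowed to settle for 5 hr at 37 C, 5% CO2, then dosed with compounds in DMSO by pin transfer. After 16 hr at 37 C, CellTiter-Fluor was added and fluorescence read 1 hr later.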

Assay [4] concerns the target Nuclear receptor subfamily 1 group I member 2 (Homo sapiens) (UniProt O75469). As to the kind of experiment: Human pregnane X receptor (PXR) small molecule agonists, qHTS assay (AID 1346982). Also: nearly all actives have a fitted effect of over 35% in size. Also: potency is read from the fitted curve at half-maximal effect. The essentials:
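PXR-Luc HepG2 cells (CYP3A4 promoter-driven luciferase) were seeded in medium with 5% charcoal-stripped FBS, left 5 hr at 37 C, then exposed to compounds in DMSO for 24 hr. Luminescence was read after ONE-Glo addition.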

The target in assay [5] is Cytochrome P450 2D6 (Homo sapiens) (UniProt P10635). Nature of the assay: Cytochrome P450 Family 2 Subfamily D Member 6 (CYP2D6) small molecule antagonists: luciferase reporter qHTS assay (AID 1671196). Also: nearly all actives have a fitted effect of over 50% in size. Also: potency is read from the fitted curve at half-maximal effect. As to activity change, negative = inhibition: series mostly up to about 120 µM. The method, boiled down: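 CYP2D6 enzyme–substrate mix was held with compound for 10 min at room temperature, then NADPH regeneration solution was added and the reaction ran 1 h at room temperature. Luciferin product was detected by luminescence after 20 min with detection reagent.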
Sequence of Cytochrome P450 2D6 (Homo sapiens) (P10635 whole entry, looked up): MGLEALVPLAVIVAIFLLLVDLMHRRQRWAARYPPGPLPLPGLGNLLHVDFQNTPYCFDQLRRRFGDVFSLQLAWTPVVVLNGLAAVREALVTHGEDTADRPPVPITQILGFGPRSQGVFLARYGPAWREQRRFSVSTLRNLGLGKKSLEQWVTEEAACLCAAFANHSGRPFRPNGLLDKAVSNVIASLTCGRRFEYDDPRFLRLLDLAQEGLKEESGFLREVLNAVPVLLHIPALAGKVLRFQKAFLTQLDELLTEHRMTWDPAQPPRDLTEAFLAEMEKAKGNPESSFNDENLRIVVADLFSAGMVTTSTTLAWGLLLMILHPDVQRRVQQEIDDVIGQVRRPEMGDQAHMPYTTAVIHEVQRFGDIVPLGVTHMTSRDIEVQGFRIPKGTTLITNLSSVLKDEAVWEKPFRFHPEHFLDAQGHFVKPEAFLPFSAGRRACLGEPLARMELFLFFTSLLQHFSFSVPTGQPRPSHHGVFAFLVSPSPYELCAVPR
A general note: A reporter such as luciferase makes a cellular process visible.

For assay [6], the target named is Cytochrome P450 2C19 (Homo sapiens) (UniProt P33261). Nature of the assay: Cytochrome P450 Family 2 Subfamily C Member 19 (CYP2C19) small molecule antagonists: luciferase reporter qHTS assay (AID 1671197). Also: nearly all actives have a fitted effect of over 65% in size. Also: potency is read from the fitted curve at half-maximal effect. As to activity change, negative = inhibition: series mostly up to about 120 µM. The essentials: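 Relative luminescence units recorded 20 min after the detection reagent stopped a 1 h, 37C CYP2C19 reaction on proluciferin substrate, which was started by NADPH regeneration following 10 min room-temperature compound preincubation; ketoconazole positive control.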
Sequence of Cytochrome P450 2C19 (Homo sapiens) (P33261 whole entry, looked up): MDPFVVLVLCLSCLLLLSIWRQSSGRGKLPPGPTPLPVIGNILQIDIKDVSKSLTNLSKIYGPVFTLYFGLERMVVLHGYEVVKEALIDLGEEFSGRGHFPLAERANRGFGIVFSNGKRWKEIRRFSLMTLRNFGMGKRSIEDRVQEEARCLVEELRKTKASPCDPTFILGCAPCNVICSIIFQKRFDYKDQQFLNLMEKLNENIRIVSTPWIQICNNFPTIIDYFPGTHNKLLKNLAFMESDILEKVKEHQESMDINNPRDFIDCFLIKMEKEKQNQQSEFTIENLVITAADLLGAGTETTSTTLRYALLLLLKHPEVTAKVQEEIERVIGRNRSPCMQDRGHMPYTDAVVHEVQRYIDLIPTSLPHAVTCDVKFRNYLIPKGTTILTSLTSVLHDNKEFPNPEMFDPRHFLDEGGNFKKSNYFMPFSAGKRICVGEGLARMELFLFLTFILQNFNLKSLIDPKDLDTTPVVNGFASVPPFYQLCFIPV

The target in assay [7] is Cytochrome P450 2C9 (Homo sapiens) (UniProt P11712). Nature of the assay: Cytochrome P450 Family 2 Subfamily C Member 9 (CYP2C9) small molecule antagonists: luciferase reporter qHTS assay (AID 1671198). Also: nearly all actives have a fitted effect of over 50% in size. Also: potency is read from the fitted curve at half-maximal effect. As to activity change, negative = inhibition: series mostly up to about 120 µM. The method, boiled down:
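P450-Glo proluciferin substrate with CYP2C9 enzyme; 10 min RT preincubation, then NADPH regeneration 1 h at 37C; luciferin detection reagent 20 min RT, luminescence in relative luminescence units.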

For assay [8], the target named is Cytochrome P450 1A2 (Homo sapiens) (UniProt P05177). As to the kind of experiment: Cytochrome P450 Family 1 Subfamily A Member 2 (CYP1A2) small molecule antagonists: luciferase reporter qHTS assay (AID 1671199). Also: nearly all actives have a fitted effect of over 50% in size. Also: potency is read from the fitted curve at half-maximal effect. As to activity change, negative = inhibition: series mostly up to about 120 µM. The method, boiled down:
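Human CYP1A2 activity measured with a P450-Glo proluciferin substrate; compounds in DMSO preincubated 10 min at room temperature with enzyme-substrate mix, then NADPH regeneration system added for 1 h. Luciferin detection reagent, 20 min, luminescence read.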

In assay [9] the target is Voltage-gated inwardly rectifying potassium channel KCNH2 (Homo sapiens) (UniProt Q12809). Nature of the assay: Human Ether-a-go-go-Related Gene (hERG) channel small molecule antagonists: fluorescence cell-based qHTS assay (AID 1671200). Also: nearly all actives have a fitted effect of over 50% in size. Also: potency is read from the fitted curve at half-maximal effect.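 As to activity change, negative = inhibition: hERG-expressing U2OS cells given a thallium stimulus after FluxOR II dye loading; series mostly up to about 77 µM.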 The method, boiled down: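 Cell line hERG-U2OS; dye FluxOR II, 1 h RT dark; Tl+ stimulus; ex 480/em 540 nm, read each second for 2 min.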
Sequence of Voltage-gated inwardly rectifying potassium channel KCNH2 (Homo sapiens) (Q12809 whole entry, looked up): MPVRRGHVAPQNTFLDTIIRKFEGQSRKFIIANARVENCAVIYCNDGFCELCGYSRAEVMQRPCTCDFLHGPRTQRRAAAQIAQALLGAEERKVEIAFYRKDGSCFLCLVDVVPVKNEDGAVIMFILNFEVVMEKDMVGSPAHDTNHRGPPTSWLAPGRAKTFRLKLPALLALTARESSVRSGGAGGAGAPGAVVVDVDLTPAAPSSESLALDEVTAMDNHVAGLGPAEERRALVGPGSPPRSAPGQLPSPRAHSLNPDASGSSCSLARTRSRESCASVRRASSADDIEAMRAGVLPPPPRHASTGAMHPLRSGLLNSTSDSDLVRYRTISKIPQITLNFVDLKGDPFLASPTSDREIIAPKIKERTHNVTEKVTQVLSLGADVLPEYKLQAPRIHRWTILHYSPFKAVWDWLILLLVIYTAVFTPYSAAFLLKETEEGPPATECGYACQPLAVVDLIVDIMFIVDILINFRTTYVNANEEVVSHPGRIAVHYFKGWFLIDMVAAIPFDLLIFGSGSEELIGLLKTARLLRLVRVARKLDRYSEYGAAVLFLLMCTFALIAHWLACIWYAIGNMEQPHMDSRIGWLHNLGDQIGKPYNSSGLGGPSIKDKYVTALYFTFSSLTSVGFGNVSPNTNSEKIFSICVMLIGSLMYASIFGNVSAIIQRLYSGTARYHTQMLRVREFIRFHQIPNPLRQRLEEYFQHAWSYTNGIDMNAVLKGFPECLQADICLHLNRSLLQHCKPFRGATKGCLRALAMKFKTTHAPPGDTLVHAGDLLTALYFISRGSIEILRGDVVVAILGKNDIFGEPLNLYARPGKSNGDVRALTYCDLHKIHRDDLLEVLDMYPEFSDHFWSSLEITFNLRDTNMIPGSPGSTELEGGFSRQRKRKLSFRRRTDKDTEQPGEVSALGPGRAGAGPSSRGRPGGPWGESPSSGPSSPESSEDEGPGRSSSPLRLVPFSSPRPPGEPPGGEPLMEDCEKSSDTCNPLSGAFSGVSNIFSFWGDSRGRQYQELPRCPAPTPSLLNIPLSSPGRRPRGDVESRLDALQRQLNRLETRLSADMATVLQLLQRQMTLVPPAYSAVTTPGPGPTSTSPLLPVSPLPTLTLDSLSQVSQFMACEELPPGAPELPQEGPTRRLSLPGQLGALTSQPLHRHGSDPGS
(In general: The hERG channel carries a current that helps repolarise heart muscle cells.)

The target of assay [10] is Cytochrome P450 3A4 (Homo sapiens) (UniProt P08684). Nature of the assay: Cytochrome P450 Family 3 Subfamily A Member 4 (CYP3A4) small molecule antagonists: luciferase reporter qHTS assay (AID 1671201). The method, boiled down: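 Room-temperature assay throughout: 10 min compound–enzyme/substrate preincubation, 1 h reaction after NADPH regeneration solution, 20 min detection. Luciferin formed from proluciferin substrate is quantified by luminescence.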
Sequence of Cytochrome P450 3A4 (Homo sapiens) (P08684 whole entry, looked up): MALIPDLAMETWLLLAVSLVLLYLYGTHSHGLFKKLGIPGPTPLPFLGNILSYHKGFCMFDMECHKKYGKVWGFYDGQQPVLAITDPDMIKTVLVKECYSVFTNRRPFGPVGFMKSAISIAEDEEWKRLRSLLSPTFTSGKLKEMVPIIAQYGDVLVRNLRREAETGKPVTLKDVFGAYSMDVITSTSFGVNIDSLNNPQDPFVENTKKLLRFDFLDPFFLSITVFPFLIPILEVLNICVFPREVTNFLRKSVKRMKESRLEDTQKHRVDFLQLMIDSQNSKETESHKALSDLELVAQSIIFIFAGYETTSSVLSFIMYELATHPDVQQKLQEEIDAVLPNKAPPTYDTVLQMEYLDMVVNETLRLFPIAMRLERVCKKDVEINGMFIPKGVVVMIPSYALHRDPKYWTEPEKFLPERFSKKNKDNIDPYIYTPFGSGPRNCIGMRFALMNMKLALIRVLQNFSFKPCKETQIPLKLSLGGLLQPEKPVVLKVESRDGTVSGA

Assay [11] concerns the target Nuclear receptor subfamily 1 group I member 2 (Homo sapiens) (UniProt O75469). As to the kind of experiment: CYP3A4 induction through human pregnane X receptor (PXR) by small molecules, qHTS assay (AID 1346984). Also: nearly all actives have a fitted effect of over 40% in size. The method, boiled down:
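DPX-2 cells (HepG2 co-transfected with PXR and CYP3A4 promoter-luciferase) treated with compounds 24 h at 37C; luciferin-IPA CYP3A4 substrate 3uM final added for 3 h, then One-Glo; luminescence read. qHTS format.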

The target is the same in assay [12]. Nature of the assay: Human pregnane X receptor (PXR) activation by small molecules, qHTS assay (AID 1346985). Also: nearly all actives have a fitted effect of over 40% in size. The method, boiled down:
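DPX-2 cells (HepG2 co-transfected with a PXR response element and a CYP3A4-promoter luciferase construct) were seeded at 2,000 per well, rested 5 hr at 37C, then exposed to DMSO-dissolved compounds for 24 hr. Activation was read as luciferase luminescence.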

Assay [13] in a line: Caspase-3/7 induction in CHO-K1 cells by small molecules, qHTS assay (AID 1346980). Also: nearly all actives have a fitted effect of over 15% in size. The method, boiled down:
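Wild-type CHO-K1 cells exposed to compounds for 17hr at 37 C, 5% CO2. Caspase-3/7 activity then measured by Caspase-Glo 3/7 luminescence after 30min at room temperature.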
% is scaled to controls: 0 for no effect and ±100 for the full control effect.

Sequence of Cytochrome P450 2C9 (Homo sapiens) (P11712 whole entry, looked up): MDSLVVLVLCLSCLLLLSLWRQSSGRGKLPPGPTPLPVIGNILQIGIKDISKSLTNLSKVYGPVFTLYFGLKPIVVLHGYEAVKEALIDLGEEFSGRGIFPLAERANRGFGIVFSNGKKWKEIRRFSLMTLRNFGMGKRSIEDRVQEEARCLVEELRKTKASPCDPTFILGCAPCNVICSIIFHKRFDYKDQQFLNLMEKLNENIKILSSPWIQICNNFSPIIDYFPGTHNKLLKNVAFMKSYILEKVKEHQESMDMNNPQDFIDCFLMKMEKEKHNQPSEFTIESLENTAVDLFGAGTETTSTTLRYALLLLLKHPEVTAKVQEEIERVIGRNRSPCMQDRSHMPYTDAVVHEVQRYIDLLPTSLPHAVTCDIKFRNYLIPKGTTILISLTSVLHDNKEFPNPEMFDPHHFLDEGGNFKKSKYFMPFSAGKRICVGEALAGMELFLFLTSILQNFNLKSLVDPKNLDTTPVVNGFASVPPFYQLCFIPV
Sequence of Cytochrome P450 1A2 (Homo sapiens) (P05177 whole entry, looked up): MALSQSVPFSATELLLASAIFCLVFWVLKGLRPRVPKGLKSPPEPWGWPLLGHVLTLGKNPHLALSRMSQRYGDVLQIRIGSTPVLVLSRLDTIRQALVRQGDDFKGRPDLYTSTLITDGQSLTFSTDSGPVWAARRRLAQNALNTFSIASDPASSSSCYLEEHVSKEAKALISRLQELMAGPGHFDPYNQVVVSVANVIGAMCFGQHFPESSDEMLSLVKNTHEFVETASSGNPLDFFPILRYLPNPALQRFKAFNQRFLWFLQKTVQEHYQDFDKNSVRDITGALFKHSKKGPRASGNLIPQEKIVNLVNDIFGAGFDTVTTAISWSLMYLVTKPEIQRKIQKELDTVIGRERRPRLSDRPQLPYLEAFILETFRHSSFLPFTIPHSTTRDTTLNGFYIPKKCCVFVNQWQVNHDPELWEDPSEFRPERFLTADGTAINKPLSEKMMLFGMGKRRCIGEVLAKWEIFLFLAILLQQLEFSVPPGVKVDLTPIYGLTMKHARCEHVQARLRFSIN
Sequence of Nuclear receptor subfamily 1 group I member 2 (Homo sapiens) (O75469 whole entry, looked up): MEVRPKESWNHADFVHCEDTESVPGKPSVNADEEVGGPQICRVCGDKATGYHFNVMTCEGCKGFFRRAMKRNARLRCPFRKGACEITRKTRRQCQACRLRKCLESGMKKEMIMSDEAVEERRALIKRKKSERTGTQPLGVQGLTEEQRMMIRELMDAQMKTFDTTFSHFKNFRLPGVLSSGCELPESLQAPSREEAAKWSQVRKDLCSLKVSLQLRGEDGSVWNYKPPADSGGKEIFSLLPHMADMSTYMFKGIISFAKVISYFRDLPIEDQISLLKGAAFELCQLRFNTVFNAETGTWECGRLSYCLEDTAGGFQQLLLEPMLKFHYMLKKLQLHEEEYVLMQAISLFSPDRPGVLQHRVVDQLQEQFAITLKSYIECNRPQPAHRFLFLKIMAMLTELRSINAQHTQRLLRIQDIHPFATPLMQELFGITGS

As for `OC[C@H]1O[C@@H](O[C@H]2[C@H](O)[C@@H](O)[C@H](O)O[C@@H]2CO)[C@H](O)[C@@H](O)[C@H]1O`, the Potency result in assay [1], in assay [2], in assay [3], in assay [4], in assay [5] and in [6] was “inactive” in each case. Moreover, the Potency entry in [7], in assay [8], in assay [9] and in assay [10] was “inactive” in each case.

As to `CC1CN(c2ccccc2)NC1=O` (stereo not drawn), the Potency entry in assay [1], in assay [2], in [3] and in assay [9] was “inactive” in each case. The Potency in assay [4] was 54.5 µM (active); in [5], 31.7 µM (active); in assay [6], 12.6 µM (active); in [7] it was 20 µM (active); in assay [8], 22.4 µM (active).

For the compound `CN1[C@@H]2CC[C@H]1CC(OC(=O)c1c[nH]c3ccccc13)C2` (stereo partly drawn), the Potency entry in [1], in assay [2], in [3], in assay [6], in assay [7] and in assay [8] was “inactive” throughout. In assay [10], the Potency entry is “inactive”. For the same compound, the Potency in assay [9] was 19 µM (active).

`Cc1nnc(SCC2=C(C(=O)O)N3C(=O)[C@@H](NC(=O)Cn4cnnn4)[C@H]3SC2)s1`: the Potency entry in assay [1], in assay [2], in assay [4], in [11], in assay [12] and in assay [5] was “inactive” each time. Also, the Potency entry in assay [6], in assay [9] and in [10] was “inactive” each time.

With `CCOC(=O)COc1ccc2c(c1)CC(NCC(O)c1cccc(Cl)c1)CC2` (stereo not drawn), the Potency was 48.9 µM (active) in assay [1]; 0.452 µM (active) in [5]; 45.2 µM (active) in [6]; 35.9 µM (active) in [7]; 1.39 µM (active) in assay [9]. The result in [13] was inactive. For the same compound, the Potency entry in assay [4], in [8] and in [10] was “inactive” each time.

Consider `Cc1ncc(CO)c(CN)c1O`, for which the Potency entry in assay [1], in [4], in assay [11], in [12], in assay [7] and in assay [8] was “inactive” throughout. The Potency entry in assay [9] and in [10] was “inactive” each time. Besides, the outcome in [13] was inactive.

With `O=Cc1ccc(O)c(O)c1O`, the Potency entry in assay [1], in assay [4], in assay [6], in assay [8], in assay [9] and in assay [10] was “inactive” in each case. Also, the compound was classed as inactive in assay [13].

In the case of `CC1=CC(=O)CC(C)(C)C1=O`, the Potency entry in assay [1], in [3], in [5], in [6], in [7] and in assay [8] was “inactive” throughout. The Potency result in assay [9] and in assay [10] was “inactive” each time. For the same compound, in [13], the compound was called inactive. In addition, the Potency in [4] was 62.4 µM (active).

Regarding `CC(C)=CCC[C@](C)(O)[C@@H]1CC=C(C)CC1`, the Potency entry in [1], in assay [3] and in [4] was “inactive” in each case. The outcome in assay [13] was inactive. Also, the Potency is 5.03 µM (active) in assay [6], 31.7 µM (active) in assay [7] and 39.9 µM (active) in assay [8].

Consider `CCCCOc1cc(C(=O)NCCN(CC)CC)c2ccccc2n1`, for which the Potency entry in assay [1] and in assay [7] was “inactive” each time. Moreover, the compound was classed as inactive in assay [13]. Further, the Potency in [5] is 13.8 µM (active); in assay [6] it was 34.7 µM (active); in assay [9], 5.35 µM (active).

For `O=c1oc2c(O)c(O)cc3c(=O)oc4c(O)c(O)cc1c4c23`, the caspase activation in assay [1] was 0.0819% [at 19 µM]. In addition, the caspase-3/7 activation in assay [13] is 0.998% [at 19 µM]. In addition, the activity change, negative = cytotoxicity in [3] was 1.61% [at 19 µM]. Further, in assay [4], the activation was -29.4% [at 19 µM]. Moreover, the activity change, negative = inhibition in [5] is -16.4% [at 23.6 µM]; in assay [6], 0.227% [at 23.6 µM]; in [9], 6.87% [at 15.8 µM]; in [10], 6.71% [at 23.6 µM]. The Potency result in assay [7] and in [8] was “inactive” throughout.

Take `CCOc1ccc(OCC)c(Cl)c1`: the Potency result in [1], in [4], in [5], in [6], in [7] and in [9] was “inactive” in each case. Moreover, the Potency entry in assay [10] is “inactive”. Besides, the compound was called inactive in [13]. In addition, in [8], the Potency is 25.2 µM (active).
